Measured values from PubChem BioAssay.
Active and inactive are the calls of the source. Unless noted, the rule behind the calls is not given here.

What was measured:
[1] = test system: Wnt5a (protein binding on small-molecule microarray); assay: Wnt5a binders on small-molecule microarray, primary screen, biophysical, 635/667 nm fluorescence (AID 1142); conditions: 635 nm fluorescence, higher = more signal;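 note: fluorescence read at 667 nm with signal to noise per printed feature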
[2] = cell viability in Huh7 cells, primary screen, cytotoxicity control for HCV replication inhibitor project, CellTiter-Glo luminescence, basal, 48 h (AID 1143); conditions: Huh7 HCV replicon, higher = more signal, called active from +8 up or from −8 down;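 note: Huh7 hepatoma cells carrying a hepatitis C replication reporter with no stimulus; test concentration not given here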
[3] = P. aeruginosa biofilm formation inhibitors, primary screen, PAO1 strain, BacTiter-Glo luminescence, LB-PBS (AID 1144); conditions: 12 h, higher = more signal
[4] = CREB reporter modulators without forskolin, primary screen, cell-based, PC12, CRE-LacZ reporter, unstimulated (AID 1145); conditions: no forskolin, luminescence, 4.5 h, higher = more signal, called active from +8 up or from −8 down
[5] = CREB reporter modulators under forskolin, primary screen, cell-based, PC12, CRE-LacZ reporter, forskolin-stimulated (AID 1146); conditions: luminescence, 4.5 h, higher = more signal, called active from +8 up or from −8 down;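 note: PC12 cells with 6xCRE LacZ reporter stimulated by forskolin 10 µM; beta-galactosidase reporter signal reflecting CREB driven transcription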
[6] = molecular target: Streptavidin (Streptomyces avidinii) (UniProt P22629); assay: streptavidin binders on small-molecule microarray, primary screen, artefact control for SMM compound annotation, biophysical, 635/667 nm fluorescence (AID 1147); conditions: streptavidin binding, higher = more signal;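 note: signal reflects streptavidin binding to arrayed compounds as a control protein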
Sequence of Streptavidin (Streptomyces avidinii) (P22629 whole entry, looked up): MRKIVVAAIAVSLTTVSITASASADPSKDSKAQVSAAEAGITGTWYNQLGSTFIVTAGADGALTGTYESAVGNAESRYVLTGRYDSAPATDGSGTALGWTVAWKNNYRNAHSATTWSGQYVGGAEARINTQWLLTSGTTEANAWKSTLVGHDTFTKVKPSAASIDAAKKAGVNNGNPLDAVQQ

[7] = small-molecule binders of probe aInhba, primary screen, biochemical, small-molecule microarray, 635/667 nm fluorescence (AID 1148); conditions: higher = more signal;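 note: score merges 667nm spot fluorescence with signal-to-noise for antibody binding to printed compounds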
Torsin-1A (Homo sapiens) [8] = molecular target: Torsin-1A (Homo sapiens) (UniProt O14656); assay: torsin A binders from cell lysate, primary screen, small-molecule microarray, wild-type, 635/667 nm (AID 1149); conditions: COS7 hTOR1A-WT lysate, 635 nm fluorescence, higher = more signal
Sequence of Torsin-1A (Homo sapiens) (O14656 whole entry, looked up): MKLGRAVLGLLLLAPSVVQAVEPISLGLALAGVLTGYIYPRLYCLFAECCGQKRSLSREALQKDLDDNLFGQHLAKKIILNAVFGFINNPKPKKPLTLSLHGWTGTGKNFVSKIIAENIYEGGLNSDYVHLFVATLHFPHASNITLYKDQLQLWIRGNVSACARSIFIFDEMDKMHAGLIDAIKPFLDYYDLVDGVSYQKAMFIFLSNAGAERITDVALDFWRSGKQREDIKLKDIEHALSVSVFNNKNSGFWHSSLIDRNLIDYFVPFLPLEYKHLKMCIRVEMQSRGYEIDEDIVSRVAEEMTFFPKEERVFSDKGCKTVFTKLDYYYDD

Torsin-1A (Homo sapiens) [9] = molecular target: Torsin-1A (Homo sapiens) (UniProt O14656); assay: small-molecule binders of mutant TOR1A in lysate, primary screen, cell lysate, small-molecule microarray, COS7 lysate, 635/667 nm fluorescence (AID 1150); conditions: COS7 hTOR1A mutant lysate, 635 nm fluorescence, higher = more signal;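 note: score pools 667 nm emission and signal to noise measuring lysate protein binding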
[10] = test system: Sonic hedgehog protein (Shh); assay: small-molecule binders of Shh protein, primary screen, biochemical, small-molecule microarray, 635/667 nm fluorescence (AID 1151); conditions: small-molecule microarray binding, 635 nm fluorescence; higher = more signal;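 note: Shh protein binding to compounds spotted on small-molecule microarray slides; score combines spot fluorescence intensity with signal-to-noise across triplicate slides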
[11] = E. coli DRC41 culture turbidity changes, primary screen, E. coli filamentation inducer project, strain DRC41, OD650, 48 h (AID 1152);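 note: E. coli MC1000 strain DRC41 lacking acrAB efflux pump and sulA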; conditions: E. coli DRC41 (acrAB sulA), higher = more signal, called active from +8 up or from −8 down
[12] = small-molecule binders of probe aLefty1, primary screen, biochemical, small-molecule microarray, 635/667 nm fluorescence (AID 1153); conditions: higher = more signal;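 note: score merges spot fluorescence with signal-to-noise ratio from the scanned slide images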
[13] = PSAC antagonists in infected red cells, primary screen, cell-based, P. falciparum Indochina, OD700, 1 h (AID 1154); conditions: P. falciparum Indochina infected RBC osmotic lysis, higher = more signal, called active from +8 up or from −8 down
[14] = PSAC antagonists in infected red cells, primary screen, cell-based, P. falciparum Indochina, OD700, 2 h (AID 1155);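 note: lysis reports solute entry through the parasite surface anion channel PSAC; channel blockers reduce lysis of infected cells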; conditions: P. falciparum Indochina infected erythrocytes, osmotic lysis OD700; higher = more signal, called active from +8 up or from −8 down
[15] = osmotic lysis modulators in infected erythrocytes, primary screen, PSAC antagonist project, cell-based, P. falciparum Indochina, OD700, 3 h (AID 1156); conditions: higher = more signal, called active from +8 up or from −8 down
[16] = PSAC antagonists in infected red cells, primary screen, cell-based, P. falciparum Indochina, OD700, 18 h (AID 1157); conditions: P. falciparum Indochina infected erythrocytes, osmotic lysis OD700, 18 h; higher = more signal, called active from +8 up or from −8 down
[17] = modulators of S6 phosphorylation in cells, primary screen, cell-based, A549, cytoblot, luminescence, serum-stimulated (AID 1158); conditions: A549 phospho-S6 cytoblot, 5 h, higher = more signal;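 note: serum-stimulated A549 lung adenocarcinoma cells; signal is phosphorylated S6 detected by cytoblot immunostaining with HRP secondary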
[18] = molecular target: NADPH oxidase 2 (Homo sapiens) (UniProt P04839); assay: NOX2-dependent H2O2 signal modulators, primary screen, NOX inhibitor project, cell-based, HEK293-NOX2, PMA-stimulated, Amplex Red fluorescence (AID 1159); conditions: 45 min, higher = more signal, called active from +8 up or from −8 down; note: test concentration not given here
Sequence of NADPH oxidase 2 (Homo sapiens) (P04839 whole entry, looked up): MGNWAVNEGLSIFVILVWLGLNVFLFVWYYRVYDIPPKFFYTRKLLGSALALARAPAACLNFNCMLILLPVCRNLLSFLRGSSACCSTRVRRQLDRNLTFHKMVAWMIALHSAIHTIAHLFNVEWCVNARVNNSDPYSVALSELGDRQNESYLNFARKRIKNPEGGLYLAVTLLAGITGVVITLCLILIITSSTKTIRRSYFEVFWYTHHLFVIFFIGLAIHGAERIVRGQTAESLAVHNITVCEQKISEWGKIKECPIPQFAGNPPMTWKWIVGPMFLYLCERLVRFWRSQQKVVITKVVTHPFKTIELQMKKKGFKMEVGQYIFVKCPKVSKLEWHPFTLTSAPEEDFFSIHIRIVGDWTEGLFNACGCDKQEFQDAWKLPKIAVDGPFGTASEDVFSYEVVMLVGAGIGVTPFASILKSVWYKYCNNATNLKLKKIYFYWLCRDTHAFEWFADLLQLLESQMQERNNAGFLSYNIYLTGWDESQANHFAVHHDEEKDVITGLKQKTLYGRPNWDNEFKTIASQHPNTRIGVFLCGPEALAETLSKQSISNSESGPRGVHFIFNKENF

[19] = molecular target: NADPH oxidase 4 (Homo sapiens) (UniProt Q9NPH5); assay: NOX4-dependent H2O2 signal modulators, primary screen, NOX inhibitor project, cell-based, HEK293-NOX4, tetracycline-induced, Amplex Red fluorescence (AID 1160); conditions: 45 min, higher = more signal, called active from +8 up or from −8 down
Sequence of NADPH oxidase 4 (Homo sapiens) (Q9NPH5 whole entry, looked up): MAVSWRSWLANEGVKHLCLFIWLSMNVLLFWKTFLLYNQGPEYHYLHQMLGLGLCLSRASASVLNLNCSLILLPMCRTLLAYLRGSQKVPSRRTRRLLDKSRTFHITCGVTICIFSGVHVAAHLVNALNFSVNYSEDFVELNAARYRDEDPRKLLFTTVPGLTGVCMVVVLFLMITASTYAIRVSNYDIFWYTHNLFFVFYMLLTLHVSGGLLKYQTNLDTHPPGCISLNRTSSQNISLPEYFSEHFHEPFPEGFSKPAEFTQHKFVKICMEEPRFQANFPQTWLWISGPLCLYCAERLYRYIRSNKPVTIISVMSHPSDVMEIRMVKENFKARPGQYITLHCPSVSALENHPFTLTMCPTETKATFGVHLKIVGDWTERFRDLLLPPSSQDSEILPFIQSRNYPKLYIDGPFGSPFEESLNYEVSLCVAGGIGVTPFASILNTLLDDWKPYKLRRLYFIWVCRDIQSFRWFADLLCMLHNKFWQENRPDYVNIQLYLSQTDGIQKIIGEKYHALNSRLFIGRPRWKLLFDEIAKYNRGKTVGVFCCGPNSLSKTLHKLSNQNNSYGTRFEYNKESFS

[20] = molecular target: NADPH oxidase 5 (Homo sapiens) (UniProt Q96PH1); assay: NOX5-dependent H2O2 signal modulators, primary screen, NOX inhibitor project, cell-based, HEK293-NOX5, Amplex Red fluorescence (AID 1161); conditions: HEK293-NOX5, ionomycin, 45 min, higher = more signal
Sequence of NADPH oxidase 5 (Homo sapiens) (Q96PH1 whole entry, looked up): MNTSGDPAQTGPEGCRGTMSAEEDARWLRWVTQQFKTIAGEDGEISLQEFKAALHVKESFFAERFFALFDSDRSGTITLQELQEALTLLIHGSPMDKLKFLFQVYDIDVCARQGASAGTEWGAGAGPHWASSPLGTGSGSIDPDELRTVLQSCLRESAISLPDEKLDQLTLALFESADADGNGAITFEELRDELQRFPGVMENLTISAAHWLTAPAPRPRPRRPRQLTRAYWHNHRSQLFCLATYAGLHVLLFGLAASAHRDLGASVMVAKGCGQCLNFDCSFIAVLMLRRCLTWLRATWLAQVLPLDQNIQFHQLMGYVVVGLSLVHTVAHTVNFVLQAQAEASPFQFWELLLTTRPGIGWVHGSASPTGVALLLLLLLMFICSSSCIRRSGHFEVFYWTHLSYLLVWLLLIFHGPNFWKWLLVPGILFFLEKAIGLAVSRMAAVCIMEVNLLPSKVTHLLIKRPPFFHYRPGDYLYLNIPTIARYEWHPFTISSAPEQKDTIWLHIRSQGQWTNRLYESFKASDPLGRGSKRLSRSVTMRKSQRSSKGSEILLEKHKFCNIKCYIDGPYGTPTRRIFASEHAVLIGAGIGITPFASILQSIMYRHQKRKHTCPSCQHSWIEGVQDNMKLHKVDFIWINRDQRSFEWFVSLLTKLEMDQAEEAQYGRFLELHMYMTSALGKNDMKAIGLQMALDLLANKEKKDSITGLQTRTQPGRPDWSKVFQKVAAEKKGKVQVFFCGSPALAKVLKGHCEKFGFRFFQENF

SMILES | composite z-score [1] | z-score [2] | z-score [3] | z-score [4] | z-score [5] | composite z-score [6] | composite z-score [7] | composite z-score (Torsin-1A (Homo sapiens) [8]) | composite z-score (Torsin-1A (Homo sapiens) [9]) | composite z-score [10] | z-score [11] | composite z-score [12] | z-score [13] | z-score [14] | z-score [15] | z-score [16] | z-score [17] | z-score [18] | z-score [19] | z-score [20]
COc1ccc(COC(=O)NN=C2C[C@@H](O)[C@@H](O)[C@@H]3[C@@H]4C(=O)N(Cc5ccccc5)C(=O)[C@@H]4CC[C@@H]23)cc1 | -0.0129 | -0.19 (inactive) | 0.99 (inactive) | -0.655 (inactive) | 0.426 (inactive) | -0.323 | 0.0785 | -0.0532 | 0.226 | 0.111 | 0.619 (inactive) | -0.0691 | 1.48 (inactive) | 0.363 (inactive) | -0.188 (inactive) | 0.648 (inactive) | -0.12 | -6.33 (inactive) | 0.284 (inactive) | -0.234
CC(C)=CCCC(C)=CCON=C1C[C@@H](O)[C@@H](O)[C@@H]2[C@@H]3C(=O)N(C4CCCCC4)C(=O)[C@@H]3CC[C@H]12 | 0.342 | -2.76 (inactive) | 0.419 (inactive) | -0.38 (inactive) | -0.306 (inactive) | 0.12 | -0.15 | 0.46 | 0.159 | 1.01 | 0.693 (inactive) | -0.132 | 7.24 (inactive) | 0.991 (inactive) | 1.11 (inactive) | 0.645 (inactive) | -0.319 | -0.693 (inactive) | -1.02 (inactive) | -4.91
COc1ccc(COC(=O)NN=C2C[C@@H](O)[C@@H](O)[C@@H]3[C@@H]4C(=O)N(C[C@@H]5CCCO5)C(=O)[C@@H]4CC[C@@H]23)cc1 | 0.0073 | 0.0894 (inactive) | 1.2 (inactive) | 0.338 (inactive) | -0.959 (inactive) | 0.662 | -0.15 | 1.2 | 1 | 0.0407 | 1.08 (inactive) | -0.235 | 3.44 (inactive) | 0.415 (inactive) | 1.3 (inactive) | 0.18 (inactive) | -0.0088 | -0.682 (inactive) | 0.995 (inactive) | -0.0772
CC(CCN1CCCCc2nc(C)c(C)cc21)=NOC[C@@H](O)[C@H]1O[C@@H]2OC(C)(C)O[C@@H]2[C@H]1O | 0.228 | 1.06 (inactive) | -0.0386 (inactive) | -0.0824 (inactive) | 1.41 (inactive) | -0.0979 | -0.248 | 0.477 | 0.296 | 1.62 | -1.25 (inactive) | -0.265 | 0.422 (inactive) | 0.726 (inactive) | 0.637 (inactive) | 0.244 (inactive) | -0.67 | 0.0801 (inactive) | 0.413 (inactive) | -0.216
C[C@@H]1CC[C@H]2C(=O)N3[C@@H](CC[C@@H](C)[C@@H]3c3ccc(Br)cc3)C(=O)N2[C@H]1c1ccc(Br)cc1 | 0.113 | -1.1 (inactive) | 1.21 (inactive) | 0.198 (inactive) | 0.929 (inactive) | 0.146 | -0.0719 | 1.05 | 0.626 | 0.233 | -1.09 (inactive) | -0.0099 | 4.4 (inactive) | 1.07 (inactive) | 0.121 (inactive) | 0.689 (inactive) | 0.448 | 1.79 (inactive) | -1.8 (inactive) | 0.819
